GALR2 ag: GALR2 (human) receptor agonism | 140,000 tested, 0.48% active | O43603 | GALR2-expressing cells, agonist activation read-out | activation, % (test concentration not listed); in the data active = activation above about 5%, passing the limit was not always enough
Target sequence (O43603 whole entry, looked up): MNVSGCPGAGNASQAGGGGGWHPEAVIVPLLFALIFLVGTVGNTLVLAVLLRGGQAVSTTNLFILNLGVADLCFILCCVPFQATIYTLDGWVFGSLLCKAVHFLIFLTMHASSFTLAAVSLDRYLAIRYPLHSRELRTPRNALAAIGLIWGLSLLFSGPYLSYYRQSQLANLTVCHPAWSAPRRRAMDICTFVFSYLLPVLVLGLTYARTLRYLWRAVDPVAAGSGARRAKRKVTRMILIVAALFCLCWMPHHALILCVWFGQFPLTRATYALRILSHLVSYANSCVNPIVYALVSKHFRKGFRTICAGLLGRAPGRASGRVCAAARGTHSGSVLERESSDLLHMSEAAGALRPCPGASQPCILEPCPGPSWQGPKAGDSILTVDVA
GALR2 blocker: antagonists of human galanin receptor 2 (GALR2); 140,000 tested, 0.39% active; GALR2-expressing cells, antagonist mode; inhibition, % at 4 µM; O43603; in the data active = inhibition above about 27%;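 also: cells stimulated with galanin 1-16 at roughly its EC80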
PostGolgi yeast: growth inhibition of a yeast mutant, post-Golgi transport screen | post-Golgi transport phenotypic cell assay | inhibition, % at 10 µM | 98,000 tested, 0.9% active | AID 739;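 also: yeast cells grown in 1536-well plates; yeast grown about 18 h at 30C before absorbance read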
S1P2 ag: S1P2 (human) receptor agonism; activation, % at 4.5 µM; O95136; S1P2-expressing cell line, agonist reporter read-out; 97,000 tested, 0.46% active; in the data active = activation above about 16%
Target sequence (O95136 whole entry, looked up): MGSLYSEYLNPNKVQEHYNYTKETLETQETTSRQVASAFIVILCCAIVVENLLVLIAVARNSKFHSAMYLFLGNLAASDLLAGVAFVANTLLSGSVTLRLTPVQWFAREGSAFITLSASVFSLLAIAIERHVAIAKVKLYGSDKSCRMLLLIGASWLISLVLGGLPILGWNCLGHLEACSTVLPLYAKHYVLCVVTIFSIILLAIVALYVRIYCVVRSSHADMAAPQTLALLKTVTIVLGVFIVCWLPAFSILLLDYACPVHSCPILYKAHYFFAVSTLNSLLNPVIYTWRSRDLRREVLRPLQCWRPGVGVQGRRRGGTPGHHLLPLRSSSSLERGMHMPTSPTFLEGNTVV
PostGolgi ctrl: inhibits growth of the yeast control strain. efflux-deficient yeast background strain, growth absorbance A615, 16 h. inhibition, % at 10 µM. 98,000 tested, 5% active. AID 738
S1P2 blocker: antagonists of human S1P2 receptor; cell-based S1P2 antagonist assay, inhibition at 5 uM; inhibition, % at 5 µM; O95136; 97,000 tested, 0.21% active; in the data active = inhibition above about 45%;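 also: CRE beta-lactamase reporter cells expressing human S1P2 stimulated with S1P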
A number is an active result; 0 = inactive; - = no result given. Many of the other results were omitted from the sample, so hits are more common in it than they were. Rule as the data show it, unless noted: active = inhibition above about 30%; inactive = the rest.

SMILES | GALR2 ag | GALR2 blocker | PostGolgi yeast | S1P2 ag | PostGolgi ctrl | S1P2 blocker
Cc1cccc(N2CCN(CC(=O)Nc3nccs3)CC2)c1C | 0 | 0 | 39 | 0 | 0 | 0
S=C1COC(c2ccccc2)N1c1ccccc1 (configuration not stated) | 0 | 0 | - | 0 | - | 0
CCc1ccc2nc(Nc3nc(COC)cc(=O)[nH]3)nc(C)c2c1 | 0 | 0 | 0 | 19 | 0 | 0
Cn1c(CN2CCCC2)nc2cc(NC(=O)COc3ccc(Cl)cc3)ccc21 | 0 | 0 | 0 | 0 | 33 | 0
COC(=O)C1=C(NC(=O)c2ccc(C)cc2)CCS1 | 0 | 0 | 0 | 0 | 0 | 0
COCCCNC(=O)CS(=O)(=O)Cc1nc(-c2ccccc2C)oc1C | 0 | 0 | 0 | 0 | 0 | 0
COc1ccc(/C=C/C(=O)Nc2ccc(OC)nc2)cc1 | 0 | 0 | - | - | - | -
N#Cc1cc2ccccc2nc1SCC(=O)Nc1ccc(S(=O)(=O)N2CCCC2)cc1 | 0 | 0 | 0 | 0 | 0 | 0
Cc1ccc(S(=O)(=O)N(C)C)cc1NC(=O)COC(=O)/C(=C/c1ccc(F)cc1)c1cccs1 | 0 | 0 | - | - | - | -
CCC1(CC)Cc2ccccc2-c2nc(NCCO)[nH]c(=O)c21 | 0 | 0 | - | 0 | - | 0
COc1ccc(OCCCn2c(=O)oc3ccccc32)cc1 | 0 | 0 | - | 0 | - | 0
Cc1cc(=O)oc2cc(OCC(=O)NCCCN3CCOCC3)ccc12 | 0 | 0 | 0 | 0 | 0 | 0
COc1ccc(OC)c(C(c2nnnn2CCc2ccccc2)N2CCN(c3ccccc3)CC2)c1 (configuration not stated) | 0 | 0 | 0 | 0 | 0 | 0
O=c1ccccn1Cc1c(F)cccc1Cl | 0 | 0 | 0 | 0 | 0 | 0
COc1ccccc1Nc1nc(-c2cccs2)cs1 | 0 | 0 | 0 | 0 | 52 | 0
Cc1ccc(N(CC(=O)NCCSc2nc3ccccc3s2)S(=O)(=O)c2ccccc2)c(C)c1 | 0 | 0 | - | - | - | -
COc1ccc2nc(SCC(=O)N3CCCCCC3)c(C#N)cc2c1 | 0 | 0 | 0 | 0 | 32 | 0
CSc1ccc(S(=O)(=O)NC2CCCCCC2)cc1 | 0 | 0 | 0 | 0 | 70 | 0
CCOC(=O)C1=C(CSc2nc(-c3ccccc3)ccc2C#N)OC(N)=C(C#N)C1c1ccccc1 (configuration not stated) | 0 | 0 | 0 | 0 | 0 | 0
CCOC(=O)Cc1csc(NC(=O)c2c(O)c3ccccc3n(CC(C)C)c2=O)n1 | 0 | 0 | 0 | 0 | 32 | 0
CC(OC(=O)c1ccc([N+](=O)[O-])s1)C(=O)Nc1ncc(Cl)cc1Cl (configuration not stated) | 0 | 0 | - | - | - | -
Cc1cc(-n2c(=O)c(C#N)cc3c(=O)n4cccc(C)c4nc32)no1 | 19.1 | 0 | 0 | - | 0 | -
COC(=O)c1ccc(NC(=O)COc2ccc(C3C(C#N)=C(N)Oc4c3ccc3ccccc43)cc2OC)cc1 (configuration not stated) | 0 | 0 | 0 | 0 | 0 | 62.9
O=C(NCCc1csc(-c2ccc(C(F)(F)F)cc2)n1)c1cccs1 | 0 | 0 | 0 | 0 | 82 | 0
Cc1ccc(S(=O)(=O)N(Cc2cc3cccc(C)c3[nH]c2=O)c2ccccc2)cc1 | 0 | 0 | - | - | - | -
SMILES | GALR2 ag | GALR2 blocker | PostGolgi yeast | S1P2 ag | PostGolgi ctrl | S1P2 blocker
O=C1CCCN1CCCN1C(=O)N[C@@H](Cc2ccccc2)C1=O | 0 | 0 | 0 | 0 | 35 | 0
CC1(c2ccccc2)NC(=O)N(Cc2ccc([N+](=O)[O-])cc2)C1=O (configuration not stated) | 0 | 0 | - | - | - | -
Cc1cc(OCC(=O)N2CCc3ccccc3C2)c2c(-c3ccccc3)cc(=O)oc2c1 | 0 | 0 | 0 | 0 | 50.6 | 0
CC(=O)NC1C(c2nc3ccccc3s2)=C(c2ccccc2)C(=O)N1c1ccc(C)cc1 (configuration not stated) | 0 | 0 | 64 | 0 | 0 | 0
CCOC(=O)c1c(CN2CCN(c3ccccc3)CC2)oc2ccc(O)cc12 | 0 | 0 | 0 | - | 32 | -
COc1cccc(-c2nn(C)c3sc(C(=O)Nc4ccc5c(c4)OCCO5)cc23)c1 | 0 | 0 | 0 | - | 37 | -
CCCC(c1nnnn1CCOC)N1CCN(c2cccc(OC)c2)CC1 (configuration not stated) | 0 | 0 | 0 | - | 0 | -
CN1c2cccc3cccc(c23)N(C)C1c1cccs1 | 0 | 0 | 0 | 0 | 0 | 0
Cc1ccc(-c2noc(CSc3nnc(Cc4ccccc4)n3-c3ccc(Cl)cc3)n2)cc1 | 0 | 0 | 0 | 0 | 36.8 | 0
CC(NC(=O)c1cc2c(s1)CCCC2)C(C)(C)C (configuration not stated) | 0 | 0 | 0 | 0 | 0 | 0
O=C1NC(c2ccccc2)=C(c2nc3ccccc3s2)C(c2ccc(F)cc2)N1 (configuration not stated) | 0 | 0 | 0 | 0 | 41.1 | 0
Cc1nn(Cc2ccccc2Cl)c(C)c1NC(=O)NC12CC3CC(CC(C3)C1)C2 | 0 | 0 | 0 | 0 | 35 | 0
O=c1[nH]c(=O)n(C2CCCCCC2)c(O)c1C=NCc1ccc(F)cc1 | 0 | 0 | 0 | 0 | 50 | 0
O=c1oc(-c2ccccc2NS(=O)(=O)c2ccc3ccccc3c2)nc2ccccc12 | 0 | 0 | - | - | - | -
C/C(CC(C)(C)C1CCCCC1)=N\NC(N)=S | 0 | 0 | 107 | 0 | 100 | 0
Cc1ccc(/C=C/C2=NN(Cc3ccccc3Cl)C(=O)CC2)cc1 | 0 | 0 | 0 | 0 | 41 | 0
c1csc(-c2nc3nc4ccccc4nc3n2Cc2ccc3c(c2)OCO3)c1 | 0 | 0 | 0 | 0 | 44 | 0
COc1ccccc1NC(=O)c1nn(C)cc1Br | 0 | 0 | 0 | 0 | 36 | 0
Cc1nc2sc3c(c2c(=O)[nH]1)CCC3 | 0 | 0 | 0 | - | 0 | -
COn1c(SC(C)C)nc2ccccc2c1=O | 0 | 0 | 0 | 0 | 33.6 | 0
O=c1cc(-c2c(F)c(F)c(F)c(F)c2F)oc2c(F)c(F)c(F)c(F)c12 | 0 | 69.2 | 54.0 | - | 64.4 | -
COc1cccc(Nc2nc3ccccc3n2C(C)C)c1 | 0 | 0 | - | - | - | -
O=C(O)CCS(=O)(=O)c1nc(-c2cccs2)cc(C(F)(F)F)n1 | 0 | 0 | 0 | 0 | 0 | 0
COc1cccc(NC(=O)CSc2nnc(-c3cc(-c4ccccn4)nc4ccccc34)o2)c1 | 0 | 0 | 0 | 0 | 50 | 0
CCCC(=O)Nc1ccc2c(c1)nc(CN1CCN(C(C)=O)CC1)n2C | 0 | 0 | 0 | 0 | 31 | 0
SMILES | GALR2 ag | GALR2 blocker | PostGolgi yeast | S1P2 ag | PostGolgi ctrl | S1P2 blocker
CCC1CCCCN1C1Sc2ccc(C(=O)OC)cc2NC1=O (configuration not stated) | 0 | 0 | 0 | 0 | 40.1 | 0
Cc1[nH][nH]c(=O)c1C(c1c(C)[nH][nH]c1=O)c1cn(Cc2ccccc2Cl)c2ccccc12 | 0 | 0 | - | - | - | -
CC(=O)c1cccc(NC(=O)Cc2coc3cc4c(cc23)CCC4)c1 | 0 | 0 | - | - | - | -
COc1cccc(/C(C#N)=C/c2c(-c3ccc(Cl)cc3)nc3c(C)cccn23)c1 | 0 | 0 | 0 | 0 | 49 | 0
COC(=O)NNC(=O)c1ccc(C)c(Br)c1 | 0 | 0 | - | - | - | -
Cc1cc(C)c2[nH]c(=O)c(C(c3nnnn3Cc3ccc4c(c3)OCO4)N3CCC(C)CC3)cc2c1 (configuration not stated) | 0 | 0 | 0 | 0 | 33.2 | 0
C=CCSc1nnc(-c2sc(-c3ccccc3)nc2C)n1C | 0 | 0 | 0 | 0 | 0 | 0
CCN(CC)c1ccc2cc(C(N)=O)c(=O)oc2c1 | 0 | 0 | - | 20.5 | - | 0
CCn1c(=O)c(C(=O)Nc2nc3ccccc3[nH]2)c(O)c2ccccc21 | 0 | 0 | 104.1 | 0 | 98.2 | 79.0
Cn1c(Oc2ccccc2NCc2cccc(Br)c2)cc(=O)n(C)c1=O | 0 | 0 | 0 | 0 | 38 | 0
Cn1cnc([N+](=O)[O-])c1NC(C)(C)C | 0 | 0 | 0 | 0 | 0 | 0

Bioassay records from PubChem.
